Assay outcomes (PubChem BioAssay)
A selection: hits, their analogues and other compounds. The true share with any hit is near 19%.
TDP1 cell noCPT – qHTS for Inhibitors of human tyrosyl-DNA phosphodiesterase 1 (TDP1): qHTS in cells in absence of CPT | DT40 Tdp1-/- hTDP1 cells, no CPT, ATP luminescence, 48 h | Potency, µM (series often up to 46.2 µM), without a hit: at the highest dose activity change, negative = growth inhibition, most hits filed as inhibitors | 15% of 420,000 active; also: potency is read from the fitted curve at half-maximal effect; nearly all actives have a fitted effect of over 55% in size
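DT40 Tdp1-/-;hTDP1 cells, no CPT (DMSO vehicle only), 400 cells/well; compounds pin-transferred; ≥48 hr, 37 °C; CellTiter-Glo 30 min RT dark, luminescence read.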
IL-1B inflam inh – qHTS for Inhibitors of Inflammasome Signaling: IL-1-beta AlphaLISA Primary Screen; AID 743279, 2014; THP-1 LPS/ATP IL-1B secretion, AlphaLISA, 16 h; stronger effect = lower value; activity change, % at 57.5 µM; 4.7% of 360,000 active; in the data active = activity change below about -50%; inconclusive = mostly about -30% to -49%
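Secreted IL-1B measured by AlphaLISA bead assay after 16 h compound exposure of THP-1 cells; compounds (final up to 57.5 uM) added 1 h before LPS (250 ng/mL) and ATP (1.25 mM) stimulation; lower signal means less secretion.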
HT1080NT lethal – qHTS for induction of synthetic lethality in tumor cells producing 2HG: qHTS for the HT-1080-NT fibrosarcoma cell line. AID 686970, 2013. Potency, µM (highest dose often 46.1 µM), for the others: at the top dose activity, negative = less viability, most hits filed as cytotoxic. 1.6% of 360,000 active. HT-1080-NT fibrosarcoma viability, CellTiter-Glo ATP luminescence, 48 h;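 also: NT is the 2HG producing partner of a matched IDH1 knockdown line; potency is read from the fitted curve at half-maximal effect; 0% = DMSO-treated cells and -100% = media-only wells without cells; nearly all actives have a fitted effect of over 55% in size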
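Luminescent CellTiter-Glo readout after 48 hours of compound exposure at 37 degrees C defined viability of HT-1080-NT cells. Activity was normalized to DMSO wells and cell-free media wells; concentration-response curves were fitted and assigned curve classes.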
DT40 TDP1 CPT – qHTS for Inhibitors of human tyrosyl-DNA phosphodiesterase 1 (TDP1): qHTS in cells in presence of CPT. chicken DT40 Tdp1-/-;hTDP1 cells + 20 nM CPT, ATP luminescence, 48 h. Potency, µM (doses to about 46.2 µM), for inactives: top-dose activity change, negative = growth inhibition, actives largely listed as inhibitors. 12% of 420,000 active. AID 686979, 2013; also: potency is read from the fitted curve at half-maximal effect; nearly all actives have a fitted effect of over 55% in size
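Cell growth measured by CellTiter-Glo luminescence after a minimum 48 h, 37 C compound exposure with 20 nM CPT in Tdp1-knockout DT40 cells stably expressing hTDP1, seeded 400/well; qHTS titration format.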
HT1080 IDH1KD tx – qHTS for induction of synthetic lethality in tumor cells producing 2HG: qHTS for the HT-1080-IDH1KD cell line; HT-1080 IDH1 knockdown viability, ATP luminescence, 48 h; Potency, µM (titrated, usually from 46.1 µM), without a hit: top-dose activity, negative = toxicity, hits mostly cytotoxic; 2% of 360,000 active;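 also: potency is read from the fitted curve at half-maximal effect; 0% = DMSO wells and -100% = cell-free medium wells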
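Cytotoxicity counter-line: IDH1KD HT-1080, 48 h, CellTiter-Glo. Curves classed by r2, magnitude and activity.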
* hit, by the source's call; ? = inconclusive; · = not tested or not shown. Unless noted, calls follow the shape of the dose curve; as a rule, active = well fitted curve in the direction sought with a large enough effect; inconclusive = small, poorly fitted or top-dose-only effect, or another doubt; inactive = no such curve, though single readings can be large; an effect the other way counts as inactive or inconclusive. Unless noted, % is scaled to controls: 0 for no effect and ±100 for the full control effect.

SMILES	TDP1 cell noCPT	IL-1B inflam inh	HT1080NT lethal	DT40 TDP1 CPT	HT1080 IDH1KD tx
CCC[C@H]1CC(=O)C=C(c2ccc(OC)cc2)ON1C(=O)OC(C)(C)C	?	?	-13%	?	-3%
O=C(Oc1ccc(N(Cc2cccs2)C2=NS(=O)(=O)c3ccccc32)cc1)c1ccccc1Cl	5.8µM*	18	14%	6.5µM*	9%
CN(c1ccccc1)S(=O)(=O)c1ccc(NC(=O)c2ccccc2C(=O)O)cc1	?	-4	0%	?	18%
O=C(NC1CCCN(Cc2ccc(Cl)cc2)C1)c1cnc2ccccn2c1=O (stereo unspecified)	18µM*	2	-6%	?	-17%
CCOC(=O)C1CCCN(c2c(C(=O)c3ccccc3)cnc3ccccc23)C1 (stereo unspecified)	-29%	22	-17%	-10%	-9%
Cc1ccc(NC(=O)CC2SC(=O)N(c3ccccc3)C2=O)cc1 (stereo unspecified)	7.3µM*	29	0%	9.2µM*	0%
COc1cccc(-c2cc(C(F)(F)F)n3nc(-c4ccc(C)cc4)cc3n2)c1	-15%	·	·	-22%	·
CCOc1ccc(NC(=O)CCCn2c(=S)[nH]c3ccsc3c2=O)cc1	-21%	5	-15%	6%	0%
CCCCCCCCN1C(=O)[C@H](CC(=O)NCc2cccc(C(F)(F)F)c2)C[C@@]2(C(=O)OC)CCCCC=C12	?	-55*	?	21µM*	?
CCOc1ccccc1NC(=O)COC(=O)/C=C/c1cccs1	18µM*	-17	1%	-18%	-1%
CNC(=S)N(CCc1c(C)[nH]c2ccc(C)cc12)Cc1cc(OC)c(OC)c(OC)c1	15µM*	-9	-1%	?	0%
CN(NC(=O)C(C)(C)C)c1nc(-c2ccccc2)nnc1C(F)(F)F	-29%	15	2%	?	-2%
CCN1CCN(c2sc(S(C)(=O)=O)nc2S(=O)(=O)c2ccc(C)cc2)CC1	15µM*	-85*	8%	?	3%
CC(C)(C)c1ccc(OCC(O)CNC(=O)c2ccccc2C(=O)O)cc1 (stereo unspecified)	?	24	-16%	-25%	2%
Cc1cc([N+](=O)[O-])ccc1NC(=S)NC(=O)C(c1ccccc1)c1ccccc1	16µM*	-2	?	?	?
CC1CC1C(=O)OCC(=O)Nc1ccc2[nH]c(=O)[nH]c2c1 (stereo unspecified)	-6%	10	13%	-13%	1%
CC1Cc2ccccc2N1C(=O)CO/N=C/c1ccc(OC(F)F)cc1 (stereo unspecified)	?	-9	-4%	?	1%
O=C(NCCn1ccc2ccccc21)c1cccc([N+](=O)[O-])c1	23µM*	0	0%	29µM*	4%
Cc1ccccc1C(=O)NCCc1sc(-c2ccc(Cl)cc2)nc1C	?	·	·	-23%	·
CN(Cc1ccccc1)c1nc2c(c(=O)[nH]c(=O)n2C)n1CCCc1ccccc1	35µM*	-54*	?	29µM*	-19%
Cc1cc(C)nc(N2CCC(C(=O)NCc3ccccc3)CC2)n1	1%	22	1%	-2%	0%
CN(Cc1ccc(F)cc1)C(=O)c1cc(COc2ccc(-n3cncn3)cc2)on1	16µM*	-9	-11%	23µM*	-5%
CN(Cc1ccccc1)S(=O)(=O)c1ccc(Cl)c(C(=O)NCCc2ccccn2)c1	?	2	5%	16µM*	-12%
COc1ccccc1NC(=O)C1CC(=O)N(c2ccc(F)cc2)C1 (stereo unspecified)	-7%	-4	3%	1%	-3%
CCOc1ccccc1NC(=O)COc1coc(CN2CCc3ccccc3C2)cc1=O	13µM*	-12	-3%	?	-4%
SMILES	TDP1 cell noCPT	IL-1B inflam inh	HT1080NT lethal	DT40 TDP1 CPT	HT1080 IDH1KD tx
O=C(COC(=O)c1cccs1)NCc1ccco1	-1%	2	-1%	-19%	-1%
COCCNC(=O)c1cnn2c(C(F)(F)F)cc(-c3ccc(C)cc3)nc12	?	-6	1%	?	1%
O=S1(=O)N(Cc2ccccc2F)CCCN1Cc1c(F)cccc1Cl	-25%	3	0%	0%	3%
Clc1ccc(-c2nc3ccncc3[nH]2)cc1	?	4	?	10µM*	?
CCOc1ccccc1N1CSC2=C(C#N)C(c3c(OC)ccc4ccccc34)CC(=O)N2C1 (stereo unspecified)	21µM*	12	4%	?	-7%
CCOC(=O)c1ccc(Nc2nc3nonc3nc2Nc2cccc(C)c2C)cc1	2.1µM*	·	·	2.6µM*	·
COc1cccc(NC(=S)N/N=C2\CC(C)(C)Oc3ccc(O)cc32)c1	?	-28	-12%	?	-13%
O=C(CN1C(=O)NC2(CCCCCC2)C1=O)Nc1ccc(OC(F)(F)F)cc1	9.2µM*	-22	-23%	15µM*	?
Cc1ccc(NC(=O)c2ccc(C(C)(C)C)cc2)cc1[N+](=O)[O-]	-25%	-6	0%	-13%	-3%
O=C(c1cccc(Cl)c1)c1nn(-c2ccccc2)c(=O)cc1C(F)(F)F	?	-102*	?	16µM*	?
Nc1nc(Sc2ccc([N+](=O)[O-])c3nonc23)c2[nH]cnc2n1	3.3µM*	-119*	4.6µM*	1.8µM*	1.8µM*
Cc1ccc(C(=O)N[C@H](C(=O)OCc2nnc(-c3ccccc3)o2)C(C)C)cc1	-19%	19	-5%	-32%	-4%
COc1ccc(NC(=O)NCCCN2CCN(c3cc(C)ccc3C)CC2)cc1	8.2µM*	-28	?	8.2µM*	?
c1ccc(Nc2nc(-c3ccccc3)c(-c3ccccc3)s2)cc1	?	·	-28%	28µM*	?
c1ccc(C2=Nn3c(nnc3-c3cc(-c4ccccc4)n[nH]3)SC2)cc1	?	-2	?	?	?
CCC(C)(C)NC(=O)C(OC(=O)c1ccco1)c1ccccc1OC (stereo unspecified)	-11%	-15	2%	-7%	5%
CCN(CC)CCCNC(=O)c1cc2c(Cl)nc3ccccc3c2s1	?	?	?	18µM*	?
CC(=O)NCCn1c(SCc2ccc(C)cc2)nc2ccccc2c1=O	21µM*	-19	-7%	23µM*	-12%
C/C(=N\NC(=O)C(=O)Nc1cccc(Cl)c1)c1ccncc1	7.3µM*	-2	11%	12µM*	29%
